Growth data for eight compounds are collected here from PubChem BioAssay (NCI).

SMILES strings stand for the structures. Compounds without any hit were thinned out: in the full panel of roughly 83,000, 20% have a hit.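 How to read the values: 0–100, growth inhibition (40 = 60% inhibited); 0, no net growth; -100 to 0, cell death (-40 = 40% of starting cells died; -100 = all dead).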 Values without a mark were called inactive. The source made the active and inactive calls. How the source made its calls: active means growth percent below 10; inactive means the rest.

Holding throughout (test): NCI-60 one-dose screen, 48 h (100 = growth as untreated, 0 = no growth, -100 = all killed)
Holding throughout (conditions): 10 µM unless noted

Assay [1] deals with DU-145 prostate.
In assay [2] the test system is K-562 leukemia.
Assay [3] concerns MALME-3M melanoma.
The subject of assay [4] is MDA-MB-231 breast.
Assay [5] has as its system RXF 393 renal.
Assay [6] concerns SF-268 CNS.
Assay [7] concerns SF-295 CNS.
Assay [8] has as its system SF-539 CNS.
For assay [9], the system named is UACC-257 melanoma.
Assay [10] has as its system M14 melanoma.
Assay [11] concerns HCT-15 colon.
In assay [12] the test system is HT29 colon.
The subject of assay [13] is SNB-19 CNS.
Assay [14] deals with U251 CNS.
The subject of assay [15] is PC-3 prostate.
The subject of assay [16] is SK-MEL-5 melanoma.
Assay [17] concerns UACC-62 melanoma.
For assay [18], the system named is LOX IMVI melanoma.
In assay [19] the test system is SK-MEL-28 melanoma.

With `COc1ccc(S(=O)(=O)NCCCNc2cc(-c3c(-c4cccc(OC)c4)nc4sccn34)ccn2)cc1`, the growth was 46.4% in [1]; 25.6% in assay [2]; 66.1% in assay [3]; 46.8% in assay [4]; 56% in assay [5]; 44.9% in [6]. Also, the growth in assay [7] was 40.5%; in assay [8], 61.9%; in [9], 53.3%; in [10], 45%; in [11], 35.7%; in assay [12], 35%. Also, the growth in assay [13] is 62.7%; in [14] it was 59.4%; in [15], 26.9%; in [16], -10.9% (active); in [17], 20.4%; in assay [18], 46.6%. Also, the growth in assay [19] is 65.5%.

For `COc1cccc(-c2cn3c(ccc4ccccc43)n2)c1`, the growth in assay [1] was 39%; in assay [2], 13.2%; in [3], 36.9%; in assay [4] it was 44.9%; in assay [5] it was -5.05% (active); in assay [6] it was 56%. The growth in assay [7] is 10.6%; in [8] it was 12.5%; in assay [9], 58.7%; in [10], 30.2%; in [11], 21.9%; in assay [12], 20.1%. Moreover, the growth in assay [13] was 38.3%; in assay [14], 38.4%; in [15], 34.8%; in assay [16] it was 9.42% (active); in [17] it was 34.4%; in assay [18] it was 31.6%. Besides, the growth in assay [19] is 60%.

For the compound `O=C1O[C@H]([C@H](O)CO)C(O)=C1O`, the growth is 100% in [1]; 107% in assay [2]; 119% in assay [3]; 97.1% in assay [4]; 100% in assay [5]; 117% in [6]. Further, the growth in assay [7] is 110%; in [8], 108%; in [9] it was 103%; in [10], 106%; in assay [11], 103%; in assay [12], 105%. The growth in assay [13] was 95.8%; in assay [14], 101%; in [15], 96%; in assay [16] it was 104%; in assay [17], 98.1%; in assay [18], 94.8%. Further, the growth in [19] is 117%.

On to `Nc1c(C(=O)Nc2ccccc2)sc2nc3c(cc12)CN(CCc1ccccc1)CC3`, for which the growth in [1] is 98.3%; in [2] it was 82.2%; in assay [3] it was 95.7%; in assay [4], 90.4%; in [5] it was 121%; in assay [6], 93.2%. Also, the growth was 103% in assay [7]; 95.3% in [8]; 110% in [9]; 108% in assay [10]; 107% in assay [11]; 104% in [12]. Further, the growth in assay [13] is 95.4%; in assay [14], 91.3%; in [15], 88.1%; in [16], 92.9%; in assay [17] it was 86.4%; in assay [18], 87.5%. Also, the growth in assay [19] is 106%.

As to `Fc1ccc(Cc2ccc(F)cc2)cc1`, the growth in assay [1] was 113%; in assay [2] it was 96.7%; in assay [3], 106%; in assay [4] it was 107%; in assay [5], 118%; in assay [6], 101%. Further, the growth in assay [7] was 113%; in [8], 102%; in assay [9] it was 108%; in assay [10], 106%; in [11] it was 116%; in assay [12], 111%. Also, the growth in [13] was 102%; in assay [14], 98.5%; in assay [15], 102%; in assay [16], 101%; in [17], 101%; in [18], 97.9%. In addition, the growth in [19] is 105%.

On to `CCCCCC(=O)Oc1ccc(/C(=C(\C)c2ccccc2)c2ccc(OCCN(CC)CC)cc2)cc1`, for which the growth in [1] was 103%; in [2], 12.2%; in assay [3], 65.3%; in assay [4], 84.8%; in assay [5], 66.9%; in assay [6], 71.5%. The growth was 79.5% in assay [7]; 46.8% in assay [8]; 7.01% (active) in assay [9]; 8.98% (active) in assay [10]; 38.6% in assay [11]; 4.26% (active) in assay [12]. Also, the growth in assay [13] was 85.3%; in assay [14] it was 52.1%; in [15] it was 55.7%; in assay [16], 54.4%; in assay [17], 57.4%; in assay [18], 68.8%. Further, the growth in [19] is 53%.

With `COc1cc(NCCCCCN=C(N)NC(N)=NC(C)C)c2ncccc2c1`, the growth was 104% in assay [1]; 26.1% in assay [2]; -19.2% (active) in assay [3]; 22% in assay [4]; 131% in assay [5]; 29% in assay [6]. Also, the growth in assay [7] was 98.3%; in [8], 44.9%; in [9], -8.06% (active); in assay [10], 67.7%; in [11] it was 110%; in assay [12] it was 54.2%. In addition, the growth is 33.2% in [13]; 20.5% in [14]; 32.8% in assay [15]; 5.87% (active) in assay [16]; 36.8% in [17]; 9.91% (active) in [18]. Moreover, in assay [19], the growth was 60.1%.

On to `CC(C)(C)n1cc(-c2ccnc(NCCNS(=O)(=O)c3ccccc3)c2)c(-c2cccc(O)c2)n1`, for which the growth in assay [1] is 68.9%; in [2] it was 7.69% (active); in assay [3], 59.4%; in assay [4] it was 42.7%; in [5], 61.6%; in [6], 63.3%. Also, the growth in assay [7] is 48.3%; in assay [8] it was 52.2%; in assay [9], 65.8%; in [10] it was 53.9%; in [11], 9.17% (active); in assay [12] it was 15.6%. The growth is 80.8% in assay [13]; 52% in assay [14]; 41.5% in assay [15]; 23.2% in [16]; 70.1% in assay [17]; 20.4% in [18]. In addition, the growth in assay [19] was 60.4%.
